# Inconclusive results are not listed. Active and inactive are the calls of the source. How the source made its calls: active means hit-call score of the fitted dose curve at least 0.9, where 1 is the maximum; inconclusive means response in the unintended direction; inactive means score below 0.9.
# Legend:
# [1] = target: human Phosphodiesterase 4A1 (PDE4A1), PDE4A (gene 5141) (UniProt P27815); experiment: NVS_ENZ_hPDE4A1: NovaScreen (NVS) Enzymatic Assay for human Phosphodiesterase 4A1 (PDE4A1) (AID 2283191)
# How it was run: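 Fluorescent substrate turnover by recombinant PDE4A1 read after 1 h by mobility-shift separation. Primary duplicate screen at 25 uM; hits retested in concentration series with a 50 uM maximum, relative to DMSO.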
# [2] = target: human Matrix Metalloproteinase-9 (MMP9), MMP9 (gene 4318) (UniProt P14780); experiment: NVS_ENZ_hMMP9: NovaScreen (NVS) Enzymatic Assay for human Matrix Metalloproteinase-9 (MMP9) (AID 2283190);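 further: cell-free recombinant MMP9 protease activity read by fluorescent substrate signal; active means inhibition seen as loss of fluorescence signal versus DMSO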
# How it was run: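 Cell-free recombinant MMP9 enzyme activity measured by fluorescence intensity 1 h after dosing. Primary screen in duplicate at 25 uM, actives followed in concentration series; loss of signal relative to DMSO.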
# [3] = target: human Phosphodiesterase 5 (PDE5), PDE5A (gene 8654) (UniProt O76074); experiment: NVS_ENZ_hPDE5: NovaScreen (NVS) Enzymatic Assay for human Phosphodiesterase 5 (PDE5) (AID 2283194)
# How it was run: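 Screening began in duplicate at 25 uM, with actives taken into concentration-response. Enzyme activity of recombinant PDE5 toward its substrate was measured at 1 h by fluorescence mobility-shift detection, relative to DMSO controls.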
# [4] = target: cAMP-dependent protein kinase catalytic subunit alpha (Homo sapiens) (UniProt P17612); experiment: NVS_ENZ_hPKA: NovaScreen (NVS) Enzymatic Assay for human Protein Kinase A (PKA) (AID 2283192)
# How it was run: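 Cell-free kinase activity read by fluorescence after mobility-shift separation of substrate and product, 1 h post-dosing. Single-concentration duplicate screen (25 uM) preceded singleton concentration series (top 50 uM); loss of signal versus DMSO.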
# [5] = target: human Protein Phosphatase, Mg2+/Mn2+ Dependent 1A (PPM1A), PPM1A (gene 5494) (UniProt P35813); experiment: NVS_ENZ_hPPM1A: NovaScreen (NVS) Enzymatic Assay for human Protein Phosphatase, Mg2+/Mn2+ Dependent 1A (PPM1A) (AID 2283198)
# How it was run: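 Primary screen in duplicate at 25 uM, with actives then titrated to a maximum of 50 uM. Recombinant PPM1A dephosphorylation of fluorescent substrate measured at 1 h, with substrate and product separated by mobility shift; inhibition fitted against DMSO.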
# [6] = target: human NIMA (Never In Mitosis Gene A)-Related Kinase 2 (NEK2), NEK2 (gene 4751) (UniProt P51955); experiment: NVS_ENZ_hNEK2: NovaScreen (NVS) Enzymatic Assay for human NIMA (Never In Mitosis Gene A)-Related Kinase 2 (NEK2) (AID 2283188)
# Protocol: NVS_ENZ_hNEK2 is a biochemical, single-readout assay that uses extracted gene-proteins in a cell-free assay. Measurements were taken 1 hour after chemical dosing in a 384-well plate.NVS_ENZ_hNEK2 is one of one assay component(s) measured or calculated from the NVS_ENZ_hNEK2 assay. It is designed to make measurements of enzyme activity, a form of enzyme reporter, as detected with fluorescence intensity signals by Fluorescence and electrophoretic mobility shift technology.Data from the assay component NVS_ENZ_hNEK2 was analyzed into 1 assay endpoint. This assay endpoint, NVS_ENZ_hNEK2, was analyzed in the positive analysis fitting direction relative to DMSO as the negative control and baseline of activity. Using a type of enzyme reporter, loss-of-signal activity can be used to understand changes in the enzymatic activity as they relate to the gene NEK2. Furthermore, this assay endpoint can be referred to as a primary readout, because this assay has produced multiple assay endpoints where this one serves a enzymatic activity function. To generalize the intended target to other relatable targets, this assay endpoint is annotated to the kinase intended target family, where the subfamily is serine/threonine kinase. […]
# PPP2CA (gene 5515) = PPP2CA (gene 5515) (UniProt P67775); experiment: NVS_ENZ_hPPP2CA: NovaScreen (NVS) Enzymatic Assay for human Protein Phosphatase 2 Aatalytic subunit Alpha (PPP2CA) (AID 2283199)
# How it was run: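 Cell-free phosphatase activity: fluorescent substrate turnover by recombinant human enzyme, resolved by mobility shift at 1.33 h. Compounds passing the 25 uM duplicate primary screen were rerun in singleton series with a 50 uM top concentration.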
# [7] = target: human p21 Activated Kinase 4 (PAK4), PAK4 (gene 10298) (UniProt O96013); experiment: NVS_ENZ_hPAK4: NovaScreen (NVS) Enzymatic Assay for human p21 Activated Kinase 4 (PAK4) (AID 2283189)
# How it was run: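 Extracted PAK4 enzyme activity read by fluorescence with mobility-shift separation 1 h after chemical addition. Duplicate single-concentration screen at 25 uM, DMSO as negative control.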
# [8] = target: human Phosphodiesterase 10 (PDE10), PDE10A (gene 10846) (UniProt Q9Y233); experiment: NVS_ENZ_hPDE10: NovaScreen (NVS) Enzymatic Assay for human Phosphodiesterase 10 (PDE10) (AID 2283195)
# How it was run: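 Readout is fluorescence intensity following electrophoretic mobility-shift separation, 1 h after dosing of isolated PDE10A protein. Hits meeting a preset threshold at 25 uM went to concentration series (max 50 uM), analysed relative to DMSO.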
# [9] = target: human Phosphoinositide 3-kinase alpha (PI3Ka), PIK3CA (gene 5290) (UniProt P42336); experiment: NVS_ENZ_hPI3Ka: NovaScreen (NVS) Enzymatic Assay for human Phosphoinositide 3-kinase alpha (PI3Ka) (AID 2283196)
# How it was run: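 Recombinant human PI3Kα with fluorescent substrate, 1 h, product separated by electrophoretic mobility shift; 25 uM duplicate screen, hits (e.g., 30% inhibition) retested singly up to 50 uM; loss of signal vs DMSO.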
# Chain of human Phosphodiesterase 4A1 (PDE4A1), PDE4A (gene 5141) (P27815 whole entry, looked up): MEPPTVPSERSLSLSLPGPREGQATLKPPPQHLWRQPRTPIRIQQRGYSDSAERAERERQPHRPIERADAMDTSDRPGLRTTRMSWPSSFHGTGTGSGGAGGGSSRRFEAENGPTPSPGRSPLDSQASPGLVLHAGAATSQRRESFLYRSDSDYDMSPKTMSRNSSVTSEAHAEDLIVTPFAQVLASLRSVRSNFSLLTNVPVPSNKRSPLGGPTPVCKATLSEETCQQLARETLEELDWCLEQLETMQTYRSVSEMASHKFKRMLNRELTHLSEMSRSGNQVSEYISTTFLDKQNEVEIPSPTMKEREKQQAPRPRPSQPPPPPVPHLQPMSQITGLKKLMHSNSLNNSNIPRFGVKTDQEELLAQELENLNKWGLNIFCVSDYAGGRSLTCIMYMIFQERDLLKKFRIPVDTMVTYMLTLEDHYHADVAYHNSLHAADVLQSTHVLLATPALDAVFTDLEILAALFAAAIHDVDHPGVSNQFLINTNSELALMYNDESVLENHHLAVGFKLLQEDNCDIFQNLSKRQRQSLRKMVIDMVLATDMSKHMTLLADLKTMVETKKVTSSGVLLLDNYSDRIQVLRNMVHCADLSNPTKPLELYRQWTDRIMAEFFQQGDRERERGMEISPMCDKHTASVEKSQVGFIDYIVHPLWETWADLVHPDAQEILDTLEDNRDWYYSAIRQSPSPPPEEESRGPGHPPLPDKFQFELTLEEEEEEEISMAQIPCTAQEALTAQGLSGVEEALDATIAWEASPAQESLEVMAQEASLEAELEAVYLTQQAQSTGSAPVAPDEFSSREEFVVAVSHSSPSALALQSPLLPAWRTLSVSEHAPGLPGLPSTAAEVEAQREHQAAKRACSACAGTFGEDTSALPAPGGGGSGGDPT
# Chain of PPP2CA (gene 5515) (P67775 whole entry, looked up): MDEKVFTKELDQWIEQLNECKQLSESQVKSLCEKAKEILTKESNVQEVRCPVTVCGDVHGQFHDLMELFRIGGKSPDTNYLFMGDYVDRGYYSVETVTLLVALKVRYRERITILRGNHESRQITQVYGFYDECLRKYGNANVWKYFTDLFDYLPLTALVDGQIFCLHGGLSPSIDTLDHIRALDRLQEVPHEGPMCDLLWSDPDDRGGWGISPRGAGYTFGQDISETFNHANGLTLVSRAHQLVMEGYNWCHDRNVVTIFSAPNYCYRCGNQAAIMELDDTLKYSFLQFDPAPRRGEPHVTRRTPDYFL
# Chain of human p21 Activated Kinase 4 (PAK4), PAK4 (gene 10298) (O96013 whole entry, looked up): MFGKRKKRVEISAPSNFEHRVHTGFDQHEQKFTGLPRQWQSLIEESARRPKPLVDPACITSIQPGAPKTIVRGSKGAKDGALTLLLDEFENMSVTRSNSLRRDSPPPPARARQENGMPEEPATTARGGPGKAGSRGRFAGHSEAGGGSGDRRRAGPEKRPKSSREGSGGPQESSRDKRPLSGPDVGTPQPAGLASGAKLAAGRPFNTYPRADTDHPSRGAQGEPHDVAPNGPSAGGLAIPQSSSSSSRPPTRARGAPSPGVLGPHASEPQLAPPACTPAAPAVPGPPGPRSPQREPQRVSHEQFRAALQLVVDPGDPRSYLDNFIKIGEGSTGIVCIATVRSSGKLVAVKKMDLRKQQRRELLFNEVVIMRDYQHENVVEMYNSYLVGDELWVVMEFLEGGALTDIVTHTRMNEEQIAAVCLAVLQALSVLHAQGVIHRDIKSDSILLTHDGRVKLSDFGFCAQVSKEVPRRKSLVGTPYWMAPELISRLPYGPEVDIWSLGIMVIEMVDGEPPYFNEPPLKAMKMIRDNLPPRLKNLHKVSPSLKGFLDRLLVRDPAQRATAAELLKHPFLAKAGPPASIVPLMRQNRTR
# Chain of human Protein Phosphatase, Mg2+/Mn2+ Dependent 1A (PPM1A), PPM1A (gene 5494) (P35813 whole entry, looked up): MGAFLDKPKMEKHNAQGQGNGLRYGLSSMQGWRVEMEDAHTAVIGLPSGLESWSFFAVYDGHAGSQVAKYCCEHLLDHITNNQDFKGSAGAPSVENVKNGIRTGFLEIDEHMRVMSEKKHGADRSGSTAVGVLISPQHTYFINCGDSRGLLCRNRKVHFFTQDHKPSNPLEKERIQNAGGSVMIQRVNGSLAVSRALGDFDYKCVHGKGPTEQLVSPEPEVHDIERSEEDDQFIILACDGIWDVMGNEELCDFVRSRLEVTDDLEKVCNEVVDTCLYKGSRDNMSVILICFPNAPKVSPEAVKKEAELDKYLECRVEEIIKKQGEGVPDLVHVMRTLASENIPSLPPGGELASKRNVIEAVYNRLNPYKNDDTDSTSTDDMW
# Chain of human Matrix Metalloproteinase-9 (MMP9), MMP9 (gene 4318) (P14780 whole entry, looked up): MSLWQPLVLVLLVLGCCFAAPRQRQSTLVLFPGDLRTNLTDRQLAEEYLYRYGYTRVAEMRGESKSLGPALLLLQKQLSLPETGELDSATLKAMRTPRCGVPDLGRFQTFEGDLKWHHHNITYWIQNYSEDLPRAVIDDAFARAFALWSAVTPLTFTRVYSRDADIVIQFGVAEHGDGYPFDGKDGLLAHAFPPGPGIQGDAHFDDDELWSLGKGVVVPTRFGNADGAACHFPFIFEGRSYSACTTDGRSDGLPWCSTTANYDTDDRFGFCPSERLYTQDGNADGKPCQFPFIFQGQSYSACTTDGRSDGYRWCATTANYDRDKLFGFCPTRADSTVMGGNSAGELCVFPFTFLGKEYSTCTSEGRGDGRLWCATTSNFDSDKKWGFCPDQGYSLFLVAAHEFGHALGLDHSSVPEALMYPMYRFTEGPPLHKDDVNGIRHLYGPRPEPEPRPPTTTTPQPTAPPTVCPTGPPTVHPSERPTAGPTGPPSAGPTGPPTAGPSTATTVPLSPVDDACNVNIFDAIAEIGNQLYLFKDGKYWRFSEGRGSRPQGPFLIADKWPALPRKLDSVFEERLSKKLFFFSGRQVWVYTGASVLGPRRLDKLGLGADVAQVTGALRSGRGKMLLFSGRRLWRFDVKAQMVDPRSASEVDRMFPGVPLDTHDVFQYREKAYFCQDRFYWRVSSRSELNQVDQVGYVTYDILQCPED
# Chain of human NIMA (Never In Mitosis Gene A)-Related Kinase 2 (NEK2), NEK2 (gene 4751) (P51955 whole entry, looked up): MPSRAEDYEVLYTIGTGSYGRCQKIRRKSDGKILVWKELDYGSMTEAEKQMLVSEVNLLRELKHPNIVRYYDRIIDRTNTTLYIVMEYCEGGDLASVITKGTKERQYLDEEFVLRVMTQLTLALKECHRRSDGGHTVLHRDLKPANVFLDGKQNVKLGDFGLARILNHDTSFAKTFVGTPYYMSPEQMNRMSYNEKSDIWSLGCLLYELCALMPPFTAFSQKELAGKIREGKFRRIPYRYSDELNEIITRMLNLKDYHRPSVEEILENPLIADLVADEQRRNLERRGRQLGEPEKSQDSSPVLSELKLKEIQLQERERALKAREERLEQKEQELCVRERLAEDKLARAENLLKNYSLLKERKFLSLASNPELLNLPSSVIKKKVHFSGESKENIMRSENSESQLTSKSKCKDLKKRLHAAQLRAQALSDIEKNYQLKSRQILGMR
# Chain of human Phosphodiesterase 10 (PDE10), PDE10A (gene 10846) (Q9Y233 whole entry, looked up): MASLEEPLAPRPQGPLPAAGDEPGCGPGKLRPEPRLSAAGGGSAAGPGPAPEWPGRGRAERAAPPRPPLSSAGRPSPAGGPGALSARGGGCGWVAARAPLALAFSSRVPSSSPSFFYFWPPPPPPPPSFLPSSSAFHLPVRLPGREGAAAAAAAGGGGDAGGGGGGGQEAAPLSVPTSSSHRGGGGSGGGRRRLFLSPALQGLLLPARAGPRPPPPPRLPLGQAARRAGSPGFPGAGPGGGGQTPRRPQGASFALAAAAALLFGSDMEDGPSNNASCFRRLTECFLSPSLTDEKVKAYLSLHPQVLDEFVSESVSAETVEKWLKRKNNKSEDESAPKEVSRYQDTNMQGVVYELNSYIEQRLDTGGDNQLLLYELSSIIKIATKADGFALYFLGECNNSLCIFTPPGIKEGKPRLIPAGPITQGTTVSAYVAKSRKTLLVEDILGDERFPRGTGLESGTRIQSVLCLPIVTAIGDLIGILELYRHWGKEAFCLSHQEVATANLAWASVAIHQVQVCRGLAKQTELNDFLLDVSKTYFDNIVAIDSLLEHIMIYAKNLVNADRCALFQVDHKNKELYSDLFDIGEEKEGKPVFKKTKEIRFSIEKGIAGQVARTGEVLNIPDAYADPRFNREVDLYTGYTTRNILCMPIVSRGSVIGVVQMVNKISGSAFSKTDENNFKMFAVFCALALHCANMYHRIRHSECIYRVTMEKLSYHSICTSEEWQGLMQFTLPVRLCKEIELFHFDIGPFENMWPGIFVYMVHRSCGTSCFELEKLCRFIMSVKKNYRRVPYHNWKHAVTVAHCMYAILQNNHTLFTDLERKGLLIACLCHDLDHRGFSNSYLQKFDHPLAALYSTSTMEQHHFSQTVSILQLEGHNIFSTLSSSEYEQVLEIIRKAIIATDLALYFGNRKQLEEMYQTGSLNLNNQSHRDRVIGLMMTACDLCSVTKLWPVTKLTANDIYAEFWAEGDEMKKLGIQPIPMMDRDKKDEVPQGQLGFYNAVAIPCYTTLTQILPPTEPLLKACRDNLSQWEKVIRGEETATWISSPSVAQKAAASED
compound,measurement,setting,value
CC(C)(C)OOC(C)(C)CCC(C)(C)OOC(C)(C)C,outcome,[1],inactive
c1ccc(C2CO2)cc1 (centres undefined),outcome,[2],inactive
same,outcome,[3],inactive
CCOc1cccc(C2(N3CCN(c4ccccc4)CC3)CCC(C)CC2)c1 (centres undefined),outcome,[4],inactive
same,outcome,[5],inactive
CCCCC(CC)COC(=O)c1ccc(C(=O)OCC(CC)CCCC)c(C(=O)OCC(CC)CCCC)c1 (centres undefined),outcome,[6],inactive
same,outcome,[3],inactive
CCCSC(=O)N(CCC)CCC,outcome,[3],inactive
CCN(CC)N=O,outcome,[4],inactive
same,outcome,[3],inactive
same,outcome,PPP2CA (gene 5515),inactive
C[C@]12C=CC3=C4CCC(=O)C=C4CC[C@H]3[C@@H]1CC[C@@H]2O,outcome,[7],inactive
same,AC50,[3],25 µM (active)
CCCCCOC(=O)c1ccccc1C(=O)OCCCCC,AC50,[2],12.6 µM (active)
CN(C)c1ccc(C(=O)c2ccc(N(C)C)cc2)cc1,outcome,[1],inactive
same,AC50,[3],29.1 µM (active)
CC(C)(OOC(C)(C)c1ccccc1)c1ccccc1,outcome,PPP2CA (gene 5515),inactive
Cc1cc(N=Nc2ccccc2C)ccc1N,outcome,[7],inactive
CCCCOC(=O)c1ccccc1C(=O)OCc1ccccc1,outcome,[5],inactive
Cn1cc(-c2ccccc2)c(=O)c(-c2cccc(C(F)(F)F)c2)c1,outcome,[7],inactive
CS(=O)(=O)NC(=O)c1cc(Oc2ccc(C(F)(F)F)cc2Cl)ccc1[N+](=O)[O-],outcome,[1],inactive
O=C(Oc1ccc(Br)cc1)N1CCN2CCC1CC2,outcome,[1],inactive
same,outcome,[8],inactive
CCNS(=O)(=O)C(F)(F)C(F)(F)C(F)(F)C(F)(F)C(F)(F)C(F)(F)C(F)(F)C(F)(F)F,outcome,[6],inactive
same,outcome,[7],inactive
same,outcome,[1],inactive
same,outcome,[4],inactive
same,outcome,[3],inactive
same,outcome,[8],inactive
same,outcome,[9],inactive
same,outcome,PPP2CA (gene 5515),inactive
Clc1ccc(C(c2ccc(Cl)cc2)C(Cl)(Cl)Cl)cc1,outcome,[2],inactive
Cc1ccc(N=C=O)cc1N=C=O,outcome,[2],inactive
same,outcome,[5],inactive
Nc1ccc(Cl)cc1N,AC50,[3],12.6 µM (active)
CCC12COCN1COC2,outcome,[5],inactive
same,outcome,PPP2CA (gene 5515),inactive
O=Cc1ccco1,outcome,[2],inactive
Nc1ccc([N+](=O)[O-])cc1,outcome,PPP2CA (gene 5515),inactive
Clc1ccc(Cl)c(Cl)c1,outcome,PPP2CA (gene 5515),inactive
O=[N+]([O-])c1ccc(Oc2ccc(Cl)cc2Cl)cc1,outcome,[2],inactive
C1=Cc2cccc3cccc1c23,outcome,[2],inactive
COc1cc(C=O)cc2c1[C@H](COC(N)=O)[C@]1(OC(C)=O)ON2C[C@H]2[C@@H]1N2C(C)=O,outcome,[7],inactive
Oc1ccc2ccc3cccc4ccc1c2c34,AC50,[4],6.65 µM (active)
